Activity calls are given as the source filed them.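 Rule for the calls, unless noted: active = inhibition of the reporter signal at or above 50%; inactive = inhibition below 50%.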

A short description of one assay: blockers of RIG-like receptor reporter activation – cell-based, Sendai virus stimulus, luciferase, 10K MLSCN set, TLR/RLR signaling modifier project, primary screen (AID 602276;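 active = inhibition at or above 50% at 10 µM; inactive = inhibition below 50%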;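 note: firefly luciferase from ISG56 promoter only with Renilla not read in this screen; 0% = Sendai virus plus DMSO and 100% = medium plus DMSO without virus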). Conditions: HEK293 RL24 IRF3 luciferase reporter, at 10 µM, stronger effect = higher value. Background: Reporter assays use an easily measured gene product as a stand-in for the process of interest.
As usually defined, the inhibition is the drop in the measured response relative to a control, in per cent. In the case of `CCOC(=O)c1c(NC(=O)OC)sc2c1CCC2`, the inhibition is 7.95% (inactive).

In the case of `CCn1c(SCC(=O)N2c3ccccc3CCc3ccccc32)nc2c1c(=O)n(C)c(=O)n2C`, the inhibition is 5.5% (inactive).

Consider `COc1cccc(C(=O)Nc2c(C(N)=O)oc3ccccc23)c1`, for which the inhibition was 10.6% (inactive).

Take `Cc1cc(C(=O)Nc2nnc(C(F)(F)F)s2)no1`: the inhibition is -1.51% (inactive).

In the case of `CC(Oc1ccccc1)C(=O)NC1CCN(Cc2ccccc2)CC1` (stereo not drawn), the inhibition was 11.2% (inactive).

Consider `COC(=O)[C@H](CCSC)NC(=O)Nc1cc(C)ccc1C`, for which the inhibition is 11.7% (inactive).

`COc1ccc(NC(=O)CC2Oc3ccccc3NC2=O)cc1` (stereo not drawn): the inhibition is 4.81% (inactive).

Take `Oc1ccc(Nc2nc(-c3ccc(O)cc3)cs2)cc1`: the inhibition was -43% (inactive).

For `COc1ccc(OC)c(C2CC(=O)NC(SC)=C2C#N)c1` (stereo not drawn), the inhibition is 8.75% (inactive).

As to `COc1ccccc1CC(NC(C)=O)C(=O)NC1CCN(c2nnnn2-c2ccccc2)CC1` (stereo not drawn), the inhibition is -1.4% (inactive).

Turning to `COc1ccc(-c2nnc(SC(C)C(=O)Nc3nccs3)n2-c2ccccc2)cc1OC` (stereo not drawn), the inhibition was -14.8% (inactive).

`CC(=O)N1CCN(S(=O)(=O)c2ccc(S(=O)(=O)NCC(C)C)cc2)CC1`: the inhibition is 14.8% (inactive).

Take `CCCN(CCC)CCNS(=O)(=O)c1ccc2c(c1)oc(=O)n2C`: the inhibition was 9.38% (inactive).

As to `CCOC(=O)C1=C(C)NC(=O)NC1c1ccc(Br)s1` (stereo not drawn), the inhibition is 11.8% (inactive).

In the case of `COc1ccc(CC(=O)Nc2ccc(OC)c(NC(=O)c3ccco3)c2)cc1`, the inhibition was -27.5% (inactive).

`Nn1c(SCC(=O)Nc2ccc(S(=O)(=O)N3CCCC3)cc2)nnc1C(F)(F)F`: the inhibition is 9.87% (inactive).

`O=C1C2C3C=CC(C3=C3CCCCC3)C2C(=O)N1c1ccccc1` (stereo not drawn): the inhibition was 12.4% (inactive).

As for `CCC(=O)Nc1cc(C)c(NC(=O)C23CC4CC(CC(C4)C2)C3)cn1`, the inhibition was 1.14% (inactive).

Turning to `O=C(c1ncc[nH]1)c1ccccc1C(=O)N1CCOCC1`, the inhibition was -6.47% (inactive).

For the molecule `CCc1ccc(NC(=O)CS(=O)CC(=O)NC(C)CCc2ccco2)cc1` (stereo not drawn), the inhibition is 5.19% (inactive).

As to `N#Cc1nc(COc2ccccc2Cl)oc1N1CCCCCC1`, the inhibition is 0.19% (inactive).

As for `O=C(c1ccco1)N1CCN(c2nc(C(F)(F)F)nc3c2nnn3Cc2ccccc2)CC1`, the inhibition was 3.06% (inactive).

As to `Cc1ccc2c(c1)-c1c(cnn1CC(=O)NC(C)CCc1ccco1)CO2` (stereo not drawn), the inhibition is 11.5% (inactive).

Take `CCC1(CC)C(=O)N(C)C(=O)NC1=NCc1ccccc1`: the inhibition was 18.2% (inactive).

The nature of another assay: TLR3 IRF3 reporter activation blockers – cell-based, poly I:C stimulus, luciferase, 10K MLSCN set, primary screen (AID 602277). Conditions: HEK293-TLR3 RL24 IRF3 luciferase reporter, at 10 µM, stronger effect = higher value.
As to `Cc1cc(C)c(C#N)c(SCC(=O)Nc2ccc(S(=O)(=O)Nc3onc(C)c3C)cc2)n1`, the inhibition was 24.3% (inactive).

For the molecule `CC(C)c1ccc(C(O)c2cnc(C(C)C)n2C)cc1` (stereo not drawn), the inhibition is -5.66% (inactive).

With `CN1CCN(S(=O)(=O)c2ccc(NC(=O)c3ccc(F)cc3)cc2)CC1`, the inhibition was -12.3% (inactive).

Regarding `O=c1c2[nH]c3cccc(Cl)c3c2ncn1CCN1CCCCC1`, the inhibition was 27.2% (inactive).

As for `COc1ccc(OC)c(C(=O)CSc2nc3ncccc3[nH]2)c1`, the inhibition is -19.6% (inactive).

For `O=C(CC(CC(=O)c1ccccc1)C(=O)O)c1ccccc1`, the inhibition is -0.177% (inactive).

`CCOc1ccc2nc(Nc3nc4c(c(=O)[nH]3)CCC4)nc(C)c2c1`: the inhibition is -83.1% (inactive).

With `CCOC(=O)Cn1c(S(=O)(=O)Cc2ccccc2)nc2ccccc21`, the inhibition was 30.4% (inactive).

For `CC(C)NC(=O)Nc1cccs1`, the inhibition is 4.68% (inactive).

With `CC(C)COC(=O)C1[C@H]2C(=O)N(Cc3cccs3)C[C@]23C=C[C@H]1O3` (stereo partly drawn), the inhibition is 32.4% (inactive).

As to `CN(C)S(=O)(=O)c1ccc(S(=O)(=O)N(Cc2ccco2)Cc2ccccc2Cl)cc1`, the inhibition was 53.4% (active).

For `COc1cccc(N(C(=O)c2ccco2)C(C(=O)NC2CCCC2)c2ccc(N(C)C)cc2)c1` (stereo not drawn), the inhibition is 15.9% (inactive).

Consider `CCOc1ccc(Cn2nnc(C(=O)Nc3ccc(OC)cc3OC)c2N)cc1`, for which the inhibition is -8.45% (inactive).

As for `CC(NC(=O)c1ccc2c(c1)OCO2)C(c1cccs1)N1CCOCC1` (stereo not drawn), the inhibition is 15.4% (inactive).

In the case of `Cn1c(=N)c(S(=O)(=O)c2ccccc2)cc2c(=O)n3ccccc3nc21`, the inhibition was -10.5% (inactive).

`CCOC(=O)c1c(NC(=O)OC)sc2c1CCC2`: the inhibition is 15.6% (inactive).

As to `CCn1c(SCC(=O)N2c3ccccc3CCc3ccccc32)nc2c1c(=O)n(C)c(=O)n2C`, the inhibition is 16.2% (inactive).

Take `COc1cccc(C(=O)Nc2c(C(N)=O)oc3ccccc23)c1`: the inhibition is 25.5% (inactive).

In the case of `Cc1cc(C(=O)Nc2nnc(C(F)(F)F)s2)no1`, the inhibition was -19.4% (inactive).

`CC(Oc1ccccc1)C(=O)NC1CCN(Cc2ccccc2)CC1` (stereo not drawn): the inhibition was 21.3% (inactive).

On to `COC(=O)[C@H](CCSC)NC(=O)Nc1cc(C)ccc1C`, for which the inhibition was 31% (inactive).

Take `COc1ccc(NC(=O)CC2Oc3ccccc3NC2=O)cc1` (stereo not drawn): the inhibition is 31.8% (inactive).

For `Oc1ccc(Nc2nc(-c3ccc(O)cc3)cs2)cc1`, the inhibition was -59.8% (inactive).

As to `COc1ccc(OC)c(C2CC(=O)NC(SC)=C2C#N)c1` (stereo not drawn), the inhibition was 29% (inactive).

For the molecule `COc1ccccc1CC(NC(C)=O)C(=O)NC1CCN(c2nnnn2-c2ccccc2)CC1` (stereo not drawn), the inhibition is 16.9% (inactive).

Consider `COc1ccc(-c2nnc(SC(C)C(=O)Nc3nccs3)n2-c2ccccc2)cc1OC` (stereo not drawn), for which the inhibition was -2.92% (inactive).

For `CC(=O)N1CCN(S(=O)(=O)c2ccc(S(=O)(=O)NCC(C)C)cc2)CC1`, the inhibition was 12.6% (inactive).

In the case of `CCCN(CCC)CCNS(=O)(=O)c1ccc2c(c1)oc(=O)n2C`, the inhibition was 10.9% (inactive).

With `CCOC(=O)C1=C(C)NC(=O)NC1c1ccc(Br)s1` (stereo not drawn), the inhibition is 12.6% (inactive).

Consider `COc1ccc(CC(=O)Nc2ccc(OC)c(NC(=O)c3ccco3)c2)cc1`, for which the inhibition is -49.2% (inactive).

Consider `Nn1c(SCC(=O)Nc2ccc(S(=O)(=O)N3CCCC3)cc2)nnc1C(F)(F)F`, for which the inhibition is 12.8% (inactive).

As to `O=C1C2C3C=CC(C3=C3CCCCC3)C2C(=O)N1c1ccccc1` (stereo not drawn), the inhibition was 16% (inactive).

In the case of `CCC(=O)Nc1cc(C)c(NC(=O)C23CC4CC(CC(C4)C2)C3)cn1`, the inhibition was 18.1% (inactive).

Regarding `O=C(c1ncc[nH]1)c1ccccc1C(=O)N1CCOCC1`, the inhibition is 4.36% (inactive).

Take `CCc1ccc(NC(=O)CS(=O)CC(=O)NC(C)CCc2ccco2)cc1` (stereo not drawn): the inhibition is 13.9% (inactive).

In the case of `N#Cc1nc(COc2ccccc2Cl)oc1N1CCCCCC1`, the inhibition was 0.00693% (inactive).

For `O=C(c1ccco1)N1CCN(c2nc(C(F)(F)F)nc3c2nnn3Cc2ccccc2)CC1`, the inhibition was -42% (inactive).

Turning to `Cc1ccc2c(c1)-c1c(cnn1CC(=O)NC(C)CCc1ccco1)CO2` (stereo not drawn), the inhibition is 29.3% (inactive).

Regarding `CCC1(CC)C(=O)N(C)C(=O)NC1=NCc1ccccc1`, the inhibition is 12.1% (inactive).

The record behind these values is PubChem BioAssay.
